Inconclusive results are not listed. The source made the active and inactive calls. Rule for the calls, unless noted: active = hit-call score of the fitted dose curve at least 0.9, where 1 is the maximum; inactive = score below 0.9.
Key:
[1] = CCTE_Padilla_ZF_Score.General: CCTE's 144 Hour Post-fertilization zebrafish Assay Score for General Malformation, Padilla Lab (AID 2284411)
Summary of the method: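 Wild-type zebrafish embryos were plated singly at 6-8 hpf in 10% Hanks' and exposed in sealed wells at 26C until rinsed on 5 dpf. At 6 dpf two blinded assessors scored mortality, hatching and malformations by stereomicroscopy; gain-of-signal versus DMSO.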

[2] = CCTE_Padilla_ZF_Score.Tail: CCTE's 144 Hour Post-fertilization zebrafish Assay Score for Tail Malformation, Padilla Lab (AID 2284414)
Summary of the method: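 Wild-type zebrafish embryos, one per well in 200 uL 10% Hanks', dosed at 6-8 hpf, sealed, and kept at 26 C on a 14:10 h light cycle. Chemical was rinsed out at 5 dpf. Blinded brightfield scoring of tail defects followed at 6 dpf.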

[3] = CCTE_Padilla_ZF_Score.Blood_pooling: CCTE's 144 Hour Post-fertilization zebrafish Assay Score for Blood Pooling, Padilla Lab (AID 2284415)
Summary of the method: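 Wild-type outbred zebrafish embryos, one per well in 10% Hanks', exposed from 6–8 hpf in sealed plates at 26C on 14:10 h light:dark, rinsed at 5 dpf. Blinded stereomicroscope scoring of blood pooling at 6 dpf; gain-of-signal versus DMSO.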

[4] = CCTE_Padilla_ZF_Score.Any: CCTE's 144 Hour Post-fertilization zebrafish Assay Score for Any Mortality or Malformation, Padilla Lab (AID 2284416)
Summary of the method: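 Wild-type zebrafish embryos with chorions, one per well in 10% Hanks' from 6–8 hpf, dosed in sealed plates at 26 C, 14:10 h light:dark; rinsed at 5 dpf; blinded scoring at 6 dpf for death or malformation, versus DMSO.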

TTR (gene 7276) = assay: CCTE_GLTED_hTTR_0.125uM: CCTE's human Transthyretin (hTTR) Inhibition Assay, with 0.125uM TTR, Great Lakes Toxicology and Ecology Division (GLTED) Lab (AID 2284431);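 note: hits lower the fluorescence signal relative to DMSO baseline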
Summary of the method: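 Probe-displacement format: chemicals competing for the T4 site release ANSA from 0.125uM TTR during a 2 h incubation, measured by fluorescence at 380 excitation and 475 emission.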

[5] = test system: SRY-box transcription factor 2 (SOX2) Protein Expression, Deisenroth Lab, SOX2 (gene 6657); assay: CCTE_Deisenroth_DEVTOX-GLR_Endo_SOX2: CCTE's DevTox GLR-Endo Assay Evaluation of SRY-box transcription factor 2 (SOX2) Protein Expression, Deisenroth Lab (AID 2284412; active = hit-call score of the fitted dose curve at least 0.9, where 1 is the maximum)
Summary of the method: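 RUES2-GLR human pluripotent cells were seeded 24 h, then differentiated 48 h with two chemical exposures 24 h apart. Cells were fixed, nuclei stained and imaged by high-content microscopy. Endpoint is %SOX2+ cells over cell count, minus 0.2% DMSO control; 10-point series 1 nM–200 uM.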

[6] = test system: SRY-box transcription factor 17 (SOX17) Protein Expression, Deisenroth Lab, SOX17 (gene 64321); assay: CCTE_Deisenroth_DEVTOX-GLR_Endo_SOX17: CCTE's DevTox GLR-Endo Assay Evaluation of SRY-box transcription factor 17 (SOX17) Protein Expression, Deisenroth Lab (AID 2284413)
Summary of the method: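 Seed RUES2-GLR cells 24 h; start endoderm differentiation; dose at 0 and 24 h (1 nM - 200 uM, 10 points); fix at 48 h, stain nuclei, image 5 fields/well; compute SOX17+/total cells vs 0.2% DMSO.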

[7] = test system: Brachyury (BRA) Protein Expression, TBXT (gene 6862); assay: CCTE_Deisenroth_DEVTOX-GLR_Endo_BRA: CCTE's DevTox GLR-Endo Assay Evaluation of Brachyury (BRA) Protein Expression, Deisenroth Lab (AID 2284417)
Summary of the method: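 Read-out: BRA+ cell count divided by total cell count by high-content imaging (5 fields per well), expressed relative to 0.2% DMSO solvent control. RUES2-GLR cells dosed twice over a 48 h differentiation; concentrations 1 nM - 200 uM.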

[8] = CCTE_Deisenroth_DEVTOX-GLR_Endo_CellCount: Viability Assessment in CCTE's DevTox GLR-Endo Assay, Deisenroth Lab (AID 2284420)
Summary of the method: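 Viability in differentiating RUES2-GLR cultures is scored by fluorescent nuclear counts after 48 h and two 24-hourly chemical treatments, as percent change from the 0.2% DMSO control.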

[9] = test system: SRY-box transcription factor 17 (SOX17) Protein Expression, Deisenroth Lab, SOX17 (gene 64321); assay: CCTE_Deisenroth_DEVTOX-GLR_Pluri_SOX17: CCTE's DevTox GLR-Pluri Assay Evaluation of SRY-box transcription factor 17 (SOX17) Protein Expression, Deisenroth Lab (AID 2284427; active = hit-call score of the fitted dose curve at least 0.9, where 1 is the maximum)
Summary of the method: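 Seed cells 24 h; differentiate 48 h, dosing at 0 and 24 h (1 nM - 200 uM); fix, stain nuclei, image 5 fields per well; count SOX17+ cells over total cells and subtract 0.2% DMSO control.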

[10] = test system: SRY-box transcription factor 2 (SOX2) Protein Expression, Deisenroth Lab, SOX2 (gene 6657); assay: CCTE_Deisenroth_DEVTOX-GLR_Pluri_SOX2: CCTE's DevTox GLR-Pluri Assay Evaluation of SRY-box transcription factor 2 (SOX2) Protein Expression, Deisenroth Lab (AID 2284428)
Summary of the method: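 SOX2 expression frequency is scored in a human pluripotent reporter line, RUES2-GLR, exposed to chemicals twice over 48 h. Imaging-based SOX2+ cell percentage is normalized as change versus 0.2% DMSO.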

[11] = test system: Brachyury (BRA) Protein Expression, Deisenroth Lab, TBXT (gene 6862); assay: CCTE_Deisenroth_DEVTOX-GLR_Pluri_BRA: CCTE's DevTox GLR-Pluri Assay Evaluation of Brachyury (BRA) Protein Expression, Deisenroth Lab (AID 2284429; active = hit-call score of the fitted dose curve at least 0.9, where 1 is the maximum)
Summary of the method: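 An inducible fluorescent BRA reporter in RUES2-GLR cells tracks mesoderm differentiation. Compounds (10 concentrations, 1 nM - 200 uM) are dosed twice within a 48-h differentiation. The endpoint subtracts the 0.2% DMSO control from percent BRA+ cells.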

[12] = CCTE_Deisenroth_DEVTOX-GLR_Pluri_CellCount: Viability Assessment in CCTE's DevTox GLR-Pluri Assay Evaluation of Total Cell Counts, Deisenroth Lab (AID 2284430)
Summary of the method: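 RUES2-GLR human pluripotent cells, seeded 24 h, then differentiated 48 h with two chemical exposures 24 h apart; 10-point series 1 nM - 200 uM. Fixed, nuclear-stained, imaged (5 fields/well); nuclei count as % change vs 0.2% DMSO.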

In the case of `FC(F)=C(F)C(F)(F)C(F)(F)C(F)(F)C(F)F`, the outcome [1] is reported as “inactive”, the outcome [2] is reported as “inactive” and the outcome [3] is reported as “inactive”. For the same compound, the outcome [4] was “inactive”.
With `O=C(O)CCC(F)(F)C(F)(F)C(F)(F)C(F)(F)C(F)(F)C(F)(F)F` the outcome [1] was “inactive”, the outcome [2] was “inactive” and the outcome [3] was “inactive”. For the same compound, the AC50 [4] was 13.8 µM (active).
With `O=C1c2ccc(O)c(O)c2C(=O)c2c(O)ccc(O)c21` the outcome [1] was “inactive”.
In the case of `C=CC(=O)OCCC(F)(F)C(F)(F)C(F)(F)C(F)(F)C(F)(F)C(F)(F)C(F)(F)C(F)(F)F`, the outcome [1] is reported as “inactive”, the outcome [2] is reported as “inactive” and the outcome [3] is reported as “inactive”. For the same compound, the outcome [4] was “inactive”.
With `O=C(O)C(F)(F)OC(F)(F)C(F)(F)OC(F)(F)C(F)(F)OC(F)(F)C(F)(F)C(F)(F)C(F)(F)F` the AC50 [1] was 2.18 µM (active), the outcome [2] was “inactive” and the outcome [3] was “inactive”. The AC50 [4] was 2.9 µM (active).
With `C=CC(F)(F)C(F)(F)C(F)(F)C(F)(F)F` the outcome [1] was “inactive”, the outcome [2] was “inactive” and the outcome [3] was “inactive”. The outcome [4] was “inactive”.
For `OCC(F)(F)C(F)(F)C(F)(F)C(F)(F)C(F)(F)C(F)(F)C(F)(F)C(F)(F)C(F)(F)C(F)(F)C(F)(F)F`, the outcome [1] was “inactive”, the outcome [2] was “inactive” and the outcome [3] was “inactive”. The outcome [4] was “inactive”.
With `CCCCc1ccc2ccccc2c1S(=O)(=O)O` the AC50 (TTR (gene 7276)) was 0.712 µM (active).
For `FCOC(C(F)(F)F)C(F)(F)F`, the outcome [1] was “inactive”, the outcome [2] was “inactive” and the outcome [3] was “inactive”. The outcome [4] was “inactive”.
With `CCCCc1oc2ccccc2c1C(=O)c1cc(I)c(OCCN(CC)CC)c(I)c1` the AC50 [5] was 31 µM (active), the AC50 [6] was 25.6 µM (active) and the AC50 [7] was 14.2 µM (active). For the same compound, the AC50 [8] was 18.2 µM (active), the AC50 [9] was 21.4 µM (active) and the AC50 [10] was 10.4 µM (active). For the same compound, the AC50 [11] was 6.42 µM (active) and the AC50 [12] was 10.6 µM (active).
In the case of `O=C1NS(=O)(=O)c2ccccc21`, the outcome [6] is reported as “inactive”, the outcome [7] is reported as “inactive” and the outcome [8] is reported as “inactive”. The outcome [9] was “inactive”, the outcome [10] was “inactive” and the outcome [11] was “inactive”. The outcome [12] was “inactive”.
For `Cc1[nH]nc2c1N=C(c1ccccc1Cl)c1cc([N+](=O)[O-])ccc1N2`, the AC50 (TTR (gene 7276)) was 0.771 µM (active).
For `CCCCCCCCCCCC(=O)O`, the AC50 (TTR (gene 7276)) was 3.05 µM (active).
In the case of `COc1cc([N+](=O)[O-])ccc1N`, the AC50 (TTR (gene 7276)) is reported as 14.9 µM (active).
With `CN(C)CCOC(c1ccccc1)c1ccccc1` the AC50 [5] was 2.01 µM (active), the AC50 [6] was 54.7 µM (active) and the AC50 [7] was 46.8 µM (active). The AC50 [8] was 61.7 µM (active), the AC50 [9] was 36.2 µM (active) and the AC50 [10] was 83.2 µM (active). For the same compound, the AC50 [11] was 19.8 µM (active) and the outcome [12] was “inactive”.
